Assay results: PubChem BioAssay (NCATS)
Inconclusive results are not listed. Activity calls are given as the source filed them. Calls follow the shape of the dose curve; as a rule, active = well fitted cell-killing curve with a large enough effect; inconclusive = small, poorly fitted or top-dose-only effect, or effect the other way; inactive = flat fitted curve, though single readings scatter.

What was measured:
Assay in all cases: Primary qHTS to identify gynecologic anti-cancer compounds using libraries of approved drugs and bioactive compounds (AID 1345084); also: nearly all actives have a fitted effect of over 55% in size
C33A = settings: Gynecologic cancer cell panel viability, ATPlite luminescence, 48 h; series mostly up to 57.5 µM
How it was run: (§1)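 In this quantitative HTS, cell killing is estimated from loss of ATP-dependent luciferase light. Cells see five compound concentrations over a 48 h exposure.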

CAOV3 = settings: Gynecologic cancer cell panel viability, ATPlite luminescence, 48 h; series mostly up to 57.5 µM
How it was run: as §1

CASKI = settings: Gynecologic cancer cell panel viability, ATPlite luminescence, 48 h; series mostly up to 57.5 µM
How it was run: as §1

Es-2 = settings: Gynecologic cancer cell panel viability, ATPlite luminescence, 48 h; series mostly up to 57.5 µM
How it was run: as §1

HeLa = settings: Gynecologic cancer cell panel viability, ATPlite luminescence, 48 h; series mostly up to 57.5 µM
How it was run: as §1

Hek293T = settings: Gynecologic cancer cell panel viability, ATPlite luminescence, 48 h, control line for the selectivity index; series mostly up to 57.5 µM
How it was run: as §1

JEG-3 = settings: Gynecologic cancer cell panel viability, ATPlite luminescence, 48 h; series mostly up to 57.5 µM
How it was run: as §1

OV90 = settings: Gynecologic cancer cell panel viability, ATPlite luminescence, 48 h; series mostly up to 57.5 µM
How it was run: as §1

PA-1 = settings: Gynecologic cancer cell panel viability, ATPlite luminescence, 48 h; series mostly up to 57.5 µM
How it was run: as §1

SKOV3 = settings: Gynecologic cancer cell panel viability, ATPlite luminescence, 48 h; series mostly up to 57.5 µM
How it was run: as §1

Tov-21-G = settings: Gynecologic cancer cell panel viability, ATPlite luminescence, 48 h; series mostly up to 57.5 µM
How it was run: as §1

Tov112D = settings: Gynecologic cancer cell panel viability, ATPlite luminescence, 48 h; series mostly up to 57.5 µM
How it was run: as §1
% is scaled to controls: 0 for no effect and ±100 for the full control effect.

CC(=O)N(c1onc(C)c1C)S(=O)(=O)c1ccc(N)cc1
inactive: Potency (C33A) | Potency (CAOV3) | Potency (CASKI) | Potency (Es-2) | Potency (HeLa) | Potency (Hek293T) | Potency (JEG-3) | Potency (OV90) | Potency (PA-1) | Potency (SKOV3) | Potency (Tov-21-G) | Potency (Tov112D)

CN(C)[C@@H]1C(=O)C(C(N)=O)=C(O)[C@@]2(O)C(=O)C3=C(O)c4c(O)cccc4C[C@H]3C[C@@H]12
inactive: Potency (C33A) | Potency (CAOV3) | Potency (CASKI) | Potency (Es-2) | Potency (HeLa) | Potency (Hek293T) | Potency (JEG-3) | Potency (OV90) | Potency (PA-1) | Potency (SKOV3) | Potency (Tov-21-G) | Potency (Tov112D)

Cc1oc(=O)oc1COC(=O)[C@@H]1N2C(=O)[C@@H](NC(=O)[C@H](N)c3ccccc3)[C@H]2SC1(C)C
inactive: Potency (C33A) | Potency (CAOV3) | Potency (CASKI) | Potency (Es-2) | Potency (HeLa) | Potency (Hek293T) | Potency (JEG-3) | Potency (OV90) | Potency (PA-1) | Potency (SKOV3) | Potency (Tov-21-G) | Potency (Tov112D)

CC(C)C(=O)Nc1cccc(C(F)(F)F)c1
inactive: Potency (C33A) | Potency (CAOV3) | Potency (CASKI) | Potency (Es-2) | Potency (HeLa) | Potency (Hek293T) | Potency (JEG-3) | Potency (OV90) | Potency (PA-1) | Potency (SKOV3) | Potency (Tov-21-G) | Potency (Tov112D)

COc1c(N2C[C@@H]3CCCN[C@@H]3C2)c(F)cc2c(=O)c(C(=O)O)cn(C3CC3)c12
inactive: Potency (C33A) | Potency (CAOV3) | Potency (CASKI) | Potency (Es-2) | Potency (HeLa) | Potency (Hek293T) | Potency (JEG-3) | Potency (OV90) | Potency (PA-1) | Potency (SKOV3) | Potency (Tov-21-G) | Potency (Tov112D)

CC(C)(Oc1ccc(Cl)cc1)C(=O)OCCCOC(=O)C(C)(C)Oc1ccc(Cl)cc1
inactive: Potency (C33A) | Potency (CAOV3) | Potency (CASKI) | Potency (Es-2) | Potency (HeLa) | Potency (Hek293T) | Potency (JEG-3) | Potency (OV90) | Potency (PA-1) | Potency (SKOV3) | Potency (Tov-21-G) | Potency (Tov112D)

Cc1ccc(-c2ccccc2C#N)cc1
inactive: Potency (C33A) | Potency (CAOV3) | Potency (CASKI) | Potency (Es-2) | Potency (HeLa) | Potency (Hek293T) | Potency (JEG-3) | Potency (OV90) | Potency (PA-1) | Potency (SKOV3) | Potency (Tov-21-G) | Potency (Tov112D)

CNC(=O)c1cnn(-c2nc(N)c3ncn([C@@H]4O[C@H](CO)[C@@H](O)[C@H]4O)c3n2)c1
inactive: Potency (C33A) | Potency (CAOV3) | Potency (CASKI) | Potency (Es-2) | Potency (HeLa) | Potency (Hek293T) | Potency (JEG-3) | Potency (OV90) | Potency (PA-1) | Potency (SKOV3) | Potency (Tov-21-G) | Potency (Tov112D)

O=C(O)CCCC[P+](c1ccccc1)(c1ccccc1)c1ccccc1
inactive: Potency (C33A) | Potency (CAOV3) | Potency (CASKI) | Potency (Es-2) | Potency (HeLa) | Potency (Hek293T) | Potency (JEG-3) | Potency (OV90) | Potency (PA-1) | Potency (SKOV3) | Potency (Tov-21-G) | Potency (Tov112D)

CCCCOC(=O)CCCCCCCCC(=O)OCCCC
inactive: Potency (C33A) | Potency (CAOV3) | Potency (CASKI) | Potency (Es-2) | Potency (HeLa) | Potency (Hek293T) | Potency (JEG-3) | Potency (OV90) | Potency (PA-1) | Potency (SKOV3) | Potency (Tov-21-G) | Potency (Tov112D)

O=C1c2ccccc2CCc2ccccc21
inactive: Potency (C33A) | Potency (CAOV3) | Potency (CASKI) | Potency (Es-2) | Potency (HeLa) | Potency (Hek293T) | Potency (JEG-3) | Potency (OV90) | Potency (PA-1) | Potency (SKOV3) | Potency (Tov-21-G) | Potency (Tov112D)

N[C@@H](Cn1ccc(=O)c(O)c1)C(=O)O
inactive: activity change, negative = cytotoxicity (C33A) 19.3% [at 6.55 µM] | activity change, negative = cytotoxicity (CAOV3) 11.6% [at 6.55 µM] | activity change, negative = cytotoxicity (CASKI) 1.33% [at 6.55 µM] | activity change, negative = cytotoxicity (Es-2) 4.8% [at 6.55 µM] | activity change, negative = cytotoxicity (HeLa) -0.102% [at 6.55 µM] | activity change, negative = cytotoxicity (Hek293T) -0.477% [at 6.55 µM] | activity change, negative = cytotoxicity (JEG-3) 1.6% [at 6.55 µM] | activity change, negative = cytotoxicity (OV90) 12.3% [at 6.55 µM] | activity change, negative = cytotoxicity (PA-1) 16.1% [at 6.55 µM] | activity change, negative = cytotoxicity (SKOV3) 23.2% [at 6.55 µM] | activity change, negative = cytotoxicity (Tov-21-G) -4.16% [at 6.55 µM] | activity change, negative = cytotoxicity (Tov112D) 12.5% [at 6.55 µM]

N#Cc1cc(NC(=O)C(=O)O)c(Cl)c(NC(=O)C(=O)O)c1
inactive: Potency (C33A) | Potency (CAOV3) | Potency (CASKI) | Potency (Es-2) | Potency (HeLa) | Potency (Hek293T) | Potency (JEG-3) | Potency (OV90) | Potency (PA-1) | Potency (SKOV3) | Potency (Tov-21-G) | Potency (Tov112D)

CCCC(=O)Nc1ccc(O)c(C(C)=O)c1
inactive: Potency (C33A) | Potency (CAOV3) | Potency (CASKI) | Potency (Es-2) | Potency (HeLa) | Potency (Hek293T) | Potency (JEG-3) | Potency (OV90) | Potency (PA-1) | Potency (SKOV3) | Potency (Tov-21-G) | Potency (Tov112D)

CC(C)Cc1ccc(C(C)C(=O)OCc2ccccn2)cc1 (stereo not drawn)
inactive: Potency (C33A) | Potency (CAOV3) | Potency (CASKI) | Potency (Es-2) | Potency (HeLa) | Potency (Hek293T) | Potency (JEG-3) | Potency (OV90) | Potency (PA-1) | Potency (SKOV3) | Potency (Tov-21-G) | Potency (Tov112D)

O=C1Nc2cc(Cl)ccc2Oc2ccccc21
inactive: Potency (C33A) | Potency (CAOV3) | Potency (CASKI) | Potency (Es-2) | Potency (HeLa) | Potency (Hek293T) | Potency (JEG-3) | Potency (OV90) | Potency (PA-1) | Potency (SKOV3) | Potency (Tov-21-G) | Potency (Tov112D)

CCOc1ncc(F)c(=O)[nH]1
inactive: Potency (C33A) | Potency (CAOV3) | Potency (CASKI) | Potency (Es-2) | Potency (HeLa) | Potency (Hek293T) | Potency (JEG-3) | Potency (OV90) | Potency (PA-1) | Potency (SKOV3) | Potency (Tov-21-G) | Potency (Tov112D)

O=C(CS(=O)Cc1ccco1)NC/C=C\COc1cc(CN2CCCCC2)ccn1 (stereo not drawn)
inactive: Potency (C33A) | Potency (CAOV3) | Potency (CASKI) | Potency (Es-2) | Potency (HeLa) | Potency (Hek293T) | Potency (JEG-3) | Potency (OV90) | Potency (PA-1) | Potency (SKOV3) | Potency (Tov-21-G) | Potency (Tov112D)

CCN1CCCC1CN (stereo not drawn)
inactive: Potency (C33A) | Potency (CAOV3) | Potency (CASKI) | Potency (Es-2) | Potency (HeLa) | Potency (Hek293T) | Potency (JEG-3) | Potency (OV90) | Potency (PA-1) | Potency (SKOV3) | Potency (Tov-21-G) | Potency (Tov112D)
